Measurements taken from PubChem BioAssay AID1159580 (chemical genetic matrix, 2015).
Screen size: about 5,500 compounds; about 2,000 (36%) were called active. Roughly 18% stayed inconclusive and do not appear here. Rule as the data show it: active = normalized growth mostly below about 0.91 (no sharp cut-off); inconclusive = no clear call, values can overlap the other calls; inactive = mostly above about 0.92. The list shows a part of the results.

Test: chemical genetic growth profiling, strain panel (AID 1159580);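 also: tested at 20 µM; growth read once vehicle control cultures reached saturation at 30 °C; 1 = growth at the plate median or of vehicle wells; lower values mean less growth of the strain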
Conditions: S. cerevisiae deletion strains, growth OD
[1] = locus YAL013W, strain DEP1, active compounds read low
[2] = locus YDR150W, strain NUM1, active compounds read low
[3] = locus YGR078C, strain PAC10, active compounds read low
[4] = locus YNL153C, strain GIM3, active compounds read low
[5] = locus YPL241C, strain CIN2, active compounds read low

Measured: normalized growth

Nc1ccc(C(=O)/C(=C\c2cccc([N+](=O)[O-])c2)C(=O)c2ccc(-c3ccccc3)cc2)cc1
inactive: [1] 0.99 | locus YBR229C, strain ROT2, active compounds read low 0.984 | locus YDL101C, strain DUN1, active compounds read low 0.997 | [2] 0.975 | locus YEL061C, strain CIN8, active compounds read low 0.999 | [3] 0.997 | locus YHR030C, strain SLT2, active compounds read low 0.869 | locus YHR087W, strain rtc3, active compounds read low 0.993 | locus YJL187C, strain SWE1, active compounds read low 1 | locus YJR043C, strain POL32, active compounds read low 0.979 | locus YJR075W, strain HOC1, active compounds read low 0.997 | locus YKL190W, strain CNB1, active compounds read low 0.997 | locus YLR039C, strain RIC1, active compounds read low 1 | locus YLR058C, strain SHM2 (second series), active compounds read low 0.987 | locus YLR085C, strain ARP6, active compounds read low 0.877 | locus YLR262C, strain YPT6, active compounds read low 0.915 | locus YML094W, strain GIM5, active compounds read low 0.993 | locus YMR219W, strain ESC1, active compounds read low 0.988 | locus YMR263W, strain SAP30, active compounds read low 1.01 | [4] 0.966 | locus YNL298W, strain CLA4 (second series), active compounds read low 0.936 | locus YNL322C, strain KRE1, active compounds read low 0.971 | locus YNR030W, strain Alg12, active compounds read low 0.955 | locus YPL055C, strain LGE1, active compounds read low 1 | [5] 0.949 | locus YPR135W, strain CTF4, active compounds read low 0.945

CCN1C[C@]2(C)CC[C@H](O)[C@@]34C5C[C@@H]6[C@@H](OC)C[C@@](O)(C5[C@H]6O)[C@@H](CC23)C14 (some centres not stated)
inactive: [1] 1.01 | locus YAL040C, strain CLN3, active compounds read low 1 | locus YCL061C, strain MRC1 (second series), active compounds read low 1 | [2] 0.996 | locus YDR363W, strain ESC2, active compounds read low 1.03 | locus YER002W, strain NOP16, active compounds read low 1.01 | [3] 0.999 | locus YGR229C, strain SMI1, active compounds read low 1.02 | locus YMR307W, strain GAS1, active compounds read low 0.999 | locus YNL128W, strain TEP1, active compounds read low 1 | [4] 1.01 | locus YNL175C, strain NOP13, active compounds read low 1.01 | locus YNL197C, strain WHI3, active compounds read low 1.01 | locus YNL224C, strain SQS1, active compounds read low 0.997 | locus YOR083W, strain WHI5 (second series), active compounds read low 1.01 | [5] 1
